# Results filed as inconclusive are left out. A call without a number means that no potency is given here. Activity calls are given as the source filed them. Unless noted, the call rests on the fitted dose curve.
# How the values were obtained:
# [1] = Primary qHTS for inhibitors of SARS-S pseudo-typed particle cell entry (AID 1479145); further: nearly all actives have a fitted effect of over 45% in size; further: potency means the concentration at half of the fitted maximal effect
# [2] = Primary qHTS for Huh7 cytotoxicity: counterscreen for inhibitors of MERS-S pseudotyped particle cell entry (AID 1479147); further: potency means the concentration at half of the fitted maximal effect
# [3] = Primary qHTS for inhibitors of MERS-S pseudo-typed particle cell entry (AID 1479149); further: nearly all actives have a fitted effect of over 60% in size; further: potency means the concentration at half of the fitted maximal effect
# [4] = Primary qHTS for Vero E6 cytotoxicity: counterscreen for inhibitors of SARS-S pseudo-typed particle cell entry (AID 1479150)
# [5] = target: Calcium and integrin-binding protein 1 (Homo sapiens) (UniProt Q99828); test: Primary qHTS for Identification of Calcium Integrin Binding Protein 1 (CIB1) Competitor (AID 1508620; active means well fitted curve in the direction sought with a large enough effect; an effect the other way counts as inactive or inconclusive; further: potency means the concentration at half of the fitted maximal effect)
# Sequence of Calcium and integrin-binding protein 1 (Homo sapiens) (Q99828 whole entry, looked up): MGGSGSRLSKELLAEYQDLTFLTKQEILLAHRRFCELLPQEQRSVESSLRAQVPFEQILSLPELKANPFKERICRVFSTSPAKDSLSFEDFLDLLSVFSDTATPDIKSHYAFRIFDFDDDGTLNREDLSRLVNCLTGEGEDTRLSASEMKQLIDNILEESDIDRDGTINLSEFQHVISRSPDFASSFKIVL
# Method in brief: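 Fluorescence polarization competition: CIB1-GST (1 uM final) preincubated with compound 15 min at room temperature, then FITC-labeled alphaIIb peptide (100 nM final) added for another 15 min. Polarization read at Ex 480/Em 540.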
# [6] = target: Calcium and integrin-binding protein 1 (Homo sapiens) (UniProt Q99828); test: Validation qHTS for Identification of Calcium Integrin Binding protein 1 (CIB1) Competitor (AID 1508618; active means well fitted curve in the direction sought with a large enough effect; an effect the other way counts as inactive or inconclusive; further: potency means the concentration at half of the fitted maximal effect)
# Method in brief: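 CIB1-GST (1 uM final) in 5 mM HEPES pH 7.4, 125 mM NaCl, 5 mM CaCl2, 0.01% Tween20 was preincubated 15 min at room temperature with compound (up to 114 uM), then FITC-alphaIIb peptide (100 nM) added for 15 min; fluorescence polarization read.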
# [7] = Primary qHTS for inhibitors of La Crosse Virus (LACV) - induced cell death in SH-SY5Y cells (AID 1508616; active means well fitted curve in the direction sought with a large enough effect; an effect the other way counts as inactive or inconclusive;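 further: top concentration of the series differs between compounds; higher means more rescue of cells from virus-induced death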)
# Method in brief: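 Protection against LACV-induced cell death is scored in SH-SY5Y cells exposed to compounds and virus (0.01 MOI) for 6 days. Data normalized to virus-infected DMSO wells and virus-free DMSO wells.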
# [8] = Confirmatory qHTS for VERO E6 Cytotoxicity Assay: Counterscreen for SARS-CoV-2 CPE Assay (AID 1508605); further: nearly all actives have a fitted effect of over 60% in size; further: potency means the concentration at half of the fitted maximal effect
# [9] = Confirmatory qHTS for activators (rescue) of SARS-CoV-2 Cytopathic Effect (CPE) (AID 1508606); further: potency means the concentration at half of the fitted maximal effect; nearly all actives have a fitted effect of over 70% in size
# [10] = target: Calcium and integrin-binding protein 1 (Homo sapiens) (UniProt Q99828); test: Confirmatory qHTS for Identification of Calcium Integrin Binding Protein 1 (CIB1) Competitor (AID 1508617; active means well fitted curve in the direction sought with a large enough effect; an effect the other way counts as inactive or inconclusive; further: nearly all actives have a fitted effect of over 65% in size)
# Method in brief: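 Fluorescence polarization competition: CIB1-GST (1 uM final) in 5 mM HEPES pH 7.4, 125 mM NaCl, 5 mM CaCl2, 0.01% Tween20 preincubated 15 min RT with compound (up to 114 uM), then FITC-alphaIIb peptide (100 nM) added, 15 min RT.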
smiles,measurement,setting,value
Cn1cc(C2=C(c3cn(C4CCN(Cc5ccccn5)CC4)c4ccccc34)C(=O)NC2=O)c2ccccc21,Potency,[1],inactive
same,Potency,[2],inactive
same,Potency,[3],inactive
same,Potency,[4],inactive
same,Potency,[5],inactive
Cn1c(=O)c2c(ncn2CC(O)CO)n(C)c1=O (stereo unspecified),Potency,[1],inactive
same,Potency,[2],inactive
same,Potency,[4],inactive
CC(=O)O[C@]1(C(C)=O)CC[C@H]2[C@@H]3C=C(C)C4=CC(=O)CC[C@]4(C)[C@H]3CC[C@@]21C,Potency,[1],inactive
same,Potency,[2],inactive
same,Potency,[4],inactive
CCCCc1oc2ccc(NS(C)(=O)=O)cc2c1C(=O)c1ccc(OCCCN(CCCC)CCCC)cc1,Potency,[1],22.4 µM (active)
same,Potency,[3],17.8 µM (active)
CCCCNc1ccc(C(=O)OCCOCCOCCOCCOCCOCCOCCOCCOCCOC)cc1,Potency,[1],inactive
same,Potency,[2],inactive
same,Potency,[4],inactive
C[C@@H]1O[C@@H](O[C@H]2C[C@@H](O)[C@]3(CO)[C@H]4[C@H](O)C[C@]5(C)[C@@H](C6=CC(=O)OC6)CC[C@]5(O)[C@@H]4CC[C@]3(O)C2)[C@H](O)[C@H](O)[C@H]1O,Potency,[1],inactive
same,Potency,[2],1.26 µM (active)
same,Potency,[3],inactive
same,Potency,[6],inactive
same,Potency,[5],inactive
CC(C)(C)CC(C)(C)c1ccc(O)cc1,Potency,[1],inactive
same,Potency,[2],inactive
same,Potency,[3],inactive
same,Potency,[7],inactive
same,Potency,[5],inactive
CN1C(=O)CC(C)(c2ccccc2)C1=O (stereo unspecified),Potency,[1],inactive
same,Potency,[2],inactive
same,Potency,[4],inactive
O=c1c(O)c(-c2ccc(O)c(O)c2)oc2cc(O)cc(O)c12,Potency,[1],inactive
same,Potency,[2],inactive
same,Potency,[4],inactive
Cn1cnc([N+](=O)[O-])c1Sc1ncnc2nc[nH]c12,Potency,[1],inactive
same,Potency,[2],inactive
same,Potency,[4],inactive
CC(C)(C)NCC(O)c1cc(Cl)c(N)c(Cl)c1 (stereo unspecified),Potency,[1],inactive
same,Potency,[2],inactive
same,Potency,[3],inactive
same,Potency,[4],inactive
same,Potency,[7],inactive
same,Potency,[5],inactive
O=c1[nH]c2ccccc2n1C1CCN(CCCC(c2ccc(F)cc2)c2ccc(F)cc2)CC1,Potency,[1],11.2 µM (active)
same,Potency,[2],inactive
same,Potency,[4],inactive
same,Potency,[7],inactive
same,Potency,[6],inactive
same,Potency,[5],inactive
O=C1CC[C@@]2(O)[C@H]3Cc4ccc(O)c5c4[C@@]2(CCN3CC2CC2)[C@H]1O5,Potency,[1],inactive
same,Potency,[2],inactive
same,Potency,[3],inactive
same,Potency,[4],inactive
same,Potency,[7],inactive
same,Potency,[5],inactive
C[C@H]1O[C@@H](O[C@H]2[C@@H](O)C[C@H](O[C@H]3[C@@H](O)C[C@H](O[C@H]4CC[C@@]5(C)[C@H](CC[C@@H]6[C@@H]5CC[C@]5(C)[C@@H](C7=CC(=O)OC7)CC[C@]65O)C4)O[C@@H]3C)O[C@@H]2C)C[C@H](O)[C@@H]1O,Potency,[1],inactive
same,Potency,[3],inactive
FC(F)(F)c1cccc(C2=CCN(CCc3ccc4ccccc4c3)CC2)c1,Potency,[1],inactive
same,Potency,[2],inactive
same,Potency,[3],inactive
same,Potency,[4],inactive
same,Potency,[7],inactive
same,Potency,[5],inactive
C#CCN(C)[C@H](C)Cc1ccccc1,Potency,[1],inactive
same,Potency,[2],inactive
same,Potency,[3],inactive
same,Potency,[4],inactive
same,Potency,[7],inactive
same,Potency,[5],inactive
NNc1nncc2ccccc12,Potency,[1],inactive
same,Potency,[3],inactive
CN1CCN(C(=O)O[C@H]2c3nccnc3C(=O)N2c2ccc(Cl)cn2)CC1,Potency,[1],inactive
same,Potency,[2],inactive
same,Potency,[3],inactive
same,Potency,[4],inactive
same,Potency,[7],inactive
same,Potency,[5],inactive
COc1cc(Nc2c(C#N)cnc3cc(OCCCN4CCN(C)CC4)c(OC)cc23)c(Cl)cc1Cl,Potency,[2],28.2 µM (active)
CC(C)C(=O)Nc1ccc([N+](=O)[O-])c(C(F)(F)F)c1,Potency,[2],inactive
same,Potency,[3],22.4 µM (active)
CC(CCc1ccccc1)NC(C)C(O)c1ccc(O)cc1 (stereo unspecified),Potency,[1],inactive
same,Potency,[3],inactive
same,Potency,[4],inactive
same,Potency,[7],inactive
same,Potency,[6],inactive
same,Potency,[5],inactive
NC(=O)N/N=C/c1ccc([N+](=O)[O-])o1,Potency,[1],inactive
same,Potency,[3],inactive
same,Potency,[4],inactive
COc1ccc(-c2cc(=S)ss2)cc1,Potency,[2],inactive
same,Potency,[3],inactive
CN1CCC[C@@H]1CCO[C@](C)(c1ccccc1)c1ccc(Cl)cc1,Potency,[1],10 µM (active)
same,Potency,[3],4.47 µM (active)
same,Potency,[4],inactive
same,Potency,[8],inactive
same,Potency,[9],10 µM (active)
CC(=O)N(O)CCCCCNC(=O)CCC(=O)N(O)CCCCCNC(=O)CCC(=O)N(O)CCCCCN,Potency,[1],inactive
same,Potency,[3],inactive
same,Potency,[4],inactive
CNCC[C@@H](Oc1ccccc1C)c1ccccc1,Potency,[1],inactive
same,Potency,[4],inactive
CCN(CC)CCNC(=O)c1c(C)[nH]c(/C=C2\C(=O)Nc3ccc(F)cc32)c1C,Potency,[2],31.6 µM (active)
same,Potency,[3],11.2 µM (active)
O=C(c1ccc(OCCN2CCCCC2)cc1)c1c(-c2ccc(O)cc2)sc2cc(O)ccc12,Potency,[1],20 µM (active)
same,Potency,[3],11.2 µM (active)
same,Potency,[4],inactive
O=C1N=C(O)CN1/N=C/c1ccc(-c2ccc([N+](=O)[O-])cc2)o1,Potency,[2],inactive
same,Potency,[3],inactive
same,Potency,[4],inactive
N=C(N)c1ccc(OCCCCCOc2ccc(C(=N)N)cc2)cc1,Potency,[2],inactive
CC[C@@H](CO)NC(=O)[C@@H]1C=C2c3cccc4c3c(cn4C)C[C@H]2N(C)C1,Potency,[1],inactive
same,outcome,[10],inactive
same,Potency,[6],44.7 µM (active)
same,Potency,[5],44.7 µM (active)
Cc1nccn1CC1CCc2c(c3ccccc3n2C)C1=O (stereo unspecified),Potency,[2],inactive
same,Potency,[3],inactive
same,Potency,[4],inactive
COc1cc(C(C)=O)ccc1OCCCN1CCC(c2noc3cc(F)ccc23)CC1,Potency,[1],22.4 µM (active)
same,Potency,[8],inactive
same,Potency,[9],11.2 µM (active)
CCC(C)(C)C(=O)O[C@H]1C[C@@H](C)C=C2C=C[C@H](C)[C@H](CC[C@@H]3C[C@@H](O)CC(=O)O3)[C@H]21,Potency,[2],inactive
same,Potency,[3],inactive
CN1CCN(CCCN2c3ccccc3Sc3ccc(Cl)cc32)CC1,Potency,[1],22.4 µM (active)
same,Potency,[4],inactive
same,Potency,[8],20 µM (active)
COc1ccc(Cc2nccc3cc(OC)c(OC)cc23)cc1OC,Potency,[1],14.1 µM (active)
same,Potency,[7],inactive
same,Potency,[5],inactive

# From PubChem BioAssay (NCATS)
